Experimental findings from PubChem BioAssay (NCI) are described below.

Test systems include RPMI-8226 leukemia; OVCAR-8 ovarian; OVCAR-5 ovarian; OVCAR-4 ovarian; SK-OV-3 ovarian; IGROV1 ovarian; OVCAR-3 ovarian; HS 578T breast; NCI/ADR-RES ovarian.
Holding throughout (experiment): NCI-60 one-dose screen, 48 h (100 = growth as untreated, 0 = no growth, -100 = all killed)
Common to all, as to conditions: 10 µM

Compounds without any hit were thinned out: in the full panel of roughly 83,000, 20% have a hit.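 Compound tested at a single concentration for 48 hours in 96-well plates; a percent growth value below 10 was scored as active.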 Unmarked numbers belong to inactive results. Active and inactive are the calls of the source.

For `CC(C)CCSc1nc(NC2CC2)c(C#N)c(-c2ccc(C(C)C)cc2)n1`, the growth is 101% in the experiment on RPMI-8226 leukemia; 110% in the experiment with OVCAR-8 ovarian; 111% with OVCAR-5 ovarian; 112% in the experiment with OVCAR-4 ovarian; 96.5% with SK-OV-3 ovarian; 113% in the experiment with IGROV1 ovarian. Moreover, the values for the growth in the experiment with OVCAR-3 ovarian, with HS 578T breast and in the experiment with NCI/ADR-RES ovarian were 117%, 108% and 108%, respectively.

As to `N#Cc1c(-c2ccc(F)cc2)nc(SCc2ccc([N+](=O)[O-])cc2)nc1N1CCOCC1`, the growth was 80.3% in the experiment on RPMI-8226 leukemia; 53.1% with OVCAR-8 ovarian; 92.1% in the experiment on OVCAR-5 ovarian; 57.2% in the experiment on OVCAR-4 ovarian; 44.5% in the experiment with SK-OV-3 ovarian; 80.5% in the experiment on IGROV1 ovarian. Moreover, the growth was 69.7% in the experiment on OVCAR-3 ovarian, 15.6% in the experiment on HS 578T breast and 41.6% with NCI/ADR-RES ovarian.

`CNCc1cccc2c1OCCCCCC[C@@](C)(O)CC1(CC1)S(=O)(=O)c1ccc(cc1)-c1cnc(N)c(n1)C(=O)N2`: the growth in the experiment with RPMI-8226 leukemia is -31.3% (active); in the experiment on OVCAR-8 ovarian, -65.5% (active); in the experiment with OVCAR-5 ovarian, -89.7% (active); in the experiment with OVCAR-4 ovarian it was -76.9% (active); in the experiment with SK-OV-3 ovarian, -87.9% (active); in the experiment on IGROV1 ovarian it was -91.2% (active). In addition, the values for the growth in the experiment on OVCAR-3 ovarian, in the experiment on HS 578T breast and in the experiment with NCI/ADR-RES ovarian were -91.1% (active), -40.5% (active) and -92.1% (active), respectively.

Consider `CS(=O)(=O)Nc1ccc(-c2ccc3c(c2)ncn3-c2ccc(NC(=O)Nc3ccc(Cl)c(C(F)(F)F)c3)cc2)cc1`, for which the growth with RPMI-8226 leukemia was -28.6% (active); in the experiment with OVCAR-8 ovarian it was -34.8% (active); in the experiment on OVCAR-5 ovarian, -84.9% (active); in the experiment on OVCAR-4 ovarian, -47.2% (active); with SK-OV-3 ovarian it was -53.4% (active); in the experiment with IGROV1 ovarian, -43.1% (active). Further, the growth was -54.3% (active) in the experiment on OVCAR-3 ovarian, -33.2% (active) in the experiment on HS 578T breast and -1.05% (active) in the experiment on NCI/ADR-RES ovarian.

Turning to `CO[C@H]1CSS[C@@H]1Cn1nc(-c2ccc(Oc3ccccc3)cc2)c2c(N)ncnc21`, the growth in the experiment with RPMI-8226 leukemia is 36.4%; with OVCAR-8 ovarian it was 48.2%; in the experiment with OVCAR-5 ovarian, 28.5%; in the experiment with OVCAR-4 ovarian it was 50.2%; in the experiment with SK-OV-3 ovarian, -1.28% (active); in the experiment on IGROV1 ovarian, 29.4%. Also, the growth with OVCAR-3 ovarian is 61.2%; in the experiment on HS 578T breast, 28.4%; in the experiment on NCI/ADR-RES ovarian, 42.6%.

On to `Cc1nc(Nc2nc(C)c3ccc(OCCN4CCOCC4)cc3n2)[nH]c(=O)c1C`, for which the growth in the experiment on RPMI-8226 leukemia was 7.09% (active); in the experiment with OVCAR-8 ovarian, 0.429% (active); with OVCAR-5 ovarian it was -39.9% (active); in the experiment with OVCAR-4 ovarian it was -22.1% (active); with SK-OV-3 ovarian, -6.44% (active); in the experiment with IGROV1 ovarian, -14% (active). The growth is 3.38% (active) in the experiment on OVCAR-3 ovarian, 11.9% with HS 578T breast and -19.5% (active) in the experiment with NCI/ADR-RES ovarian.

For `O=C(N/N=C/c1ccc(-c2cccc([N+](=O)[O-])c2)o1)c1[nH]c2ccc(Br)cc2c1-c1ccccc1`, the growth with RPMI-8226 leukemia was 12%; in the experiment with OVCAR-8 ovarian it was -19.9% (active); in the experiment with OVCAR-5 ovarian, 23.3%; in the experiment on OVCAR-4 ovarian, 45.5%; with SK-OV-3 ovarian, 32.2%; in the experiment with IGROV1 ovarian, 33.7%. Besides, the results for the growth in the experiment with OVCAR-3 ovarian, in the experiment on HS 578T breast and in the experiment on NCI/ADR-RES ovarian were 1.91% (active), -2.96% (active) and -50.9% (active), respectively.

Regarding `O=C(c1ccc([N+](=O)[O-])c([N+](=O)[O-])c1O)n1[nH]c(=O)c2ccccc2c1=O`, the growth was 26.6% in the experiment with RPMI-8226 leukemia; 55.5% in the experiment with OVCAR-8 ovarian; 110% in the experiment with OVCAR-5 ovarian; 78.3% in the experiment with OVCAR-4 ovarian; 102% with SK-OV-3 ovarian; 94.6% in the experiment on IGROV1 ovarian. The growth is 25.8% with OVCAR-3 ovarian, 77.4% in the experiment with HS 578T breast and 35.5% in the experiment on NCI/ADR-RES ovarian.

Consider `Cc1nc2c(cnn2-c2ccccc2)c(=O)n1-c1ccc(NC(=O)c2ccc(F)cc2)cc1`, for which the growth is 35.2% in the experiment on RPMI-8226 leukemia; 63.7% in the experiment with OVCAR-8 ovarian; 97.9% with OVCAR-5 ovarian; 40.1% in the experiment on OVCAR-4 ovarian; 111% in the experiment on SK-OV-3 ovarian; 73.5% with IGROV1 ovarian. The growth with OVCAR-3 ovarian was 85.4%; in the experiment with HS 578T breast it was 78.7%; in the experiment with NCI/ADR-RES ovarian, 42.8%.

As to `COc1ccc2[nH]c(O)c(N=NC(=O)COc3ccc(NC(=O)Nc4ccc(Cl)c(Cl)c4)cc3)c2c1`, the growth was 11.1% with RPMI-8226 leukemia; -69.2% (active) with OVCAR-8 ovarian; -21.8% (active) in the experiment on OVCAR-5 ovarian; -92.7% (active) in the experiment with OVCAR-4 ovarian; -12.4% (active) with SK-OV-3 ovarian; -4.72% (active) with IGROV1 ovarian. The growth is -44.5% (active) with OVCAR-3 ovarian, -3.4% (active) with HS 578T breast and 84.4% in the experiment on NCI/ADR-RES ovarian.

In the case of `O=C(Nc1ccc(I)cc1)Nc1nc2ccc([N+](=O)[O-])cc2s1`, the growth in the experiment on RPMI-8226 leukemia is -71.7% (active); with OVCAR-8 ovarian, -76.1% (active); in the experiment with OVCAR-5 ovarian, -98.4% (active); with OVCAR-4 ovarian it was -77.3% (active); in the experiment on SK-OV-3 ovarian, -69.9% (active); with IGROV1 ovarian it was -95.7% (active). The growth with OVCAR-3 ovarian was -92% (active); in the experiment on HS 578T breast, -64.9% (active); in the experiment on NCI/ADR-RES ovarian, -88.4% (active).

As for `Cc1cccc2cc(-c3cc(-c4ccccc4)nc(=O)[nH]3)c(Cl)nc12`, the growth in the experiment on RPMI-8226 leukemia is 17.8%; in the experiment on OVCAR-8 ovarian, 72.8%; in the experiment with OVCAR-5 ovarian, 93%; with OVCAR-4 ovarian, 103%; in the experiment with SK-OV-3 ovarian it was 118%; in the experiment with IGROV1 ovarian, 101%. The growth in the experiment on OVCAR-3 ovarian was 91.4%; in the experiment with HS 578T breast, 89.8%; with NCI/ADR-RES ovarian, 73.5%.

Regarding `CN1CCN(Cc2ccc(C(=O)Nc3cccc(Nc4ccc5cc(O)ccc5n4)c3)cc2C(F)(F)F)CC1`, the growth with RPMI-8226 leukemia is -51.3% (active); in the experiment on OVCAR-8 ovarian, 4.28% (active); in the experiment with OVCAR-5 ovarian it was -25% (active); in the experiment with OVCAR-4 ovarian it was 6.75% (active); in the experiment on SK-OV-3 ovarian, 26.3%; in the experiment on IGROV1 ovarian, -37.8% (active). For the same compound, the growth in the experiment on OVCAR-3 ovarian was -58.9% (active); in the experiment on HS 578T breast it was -2.79% (active); in the experiment on NCI/ADR-RES ovarian, 28.6%.

`CC[C@@]1(O)C(=O)OCc2c1cc1n(c2=O)Cc2c-1nc1cc(F)c(C)c3c1c2[C@@H](N)CC3`: the growth in the experiment on RPMI-8226 leukemia is -3.74% (active); with OVCAR-8 ovarian, -38.3% (active); in the experiment with OVCAR-5 ovarian it was -12.5% (active); in the experiment on OVCAR-4 ovarian, -4.52% (active); in the experiment with SK-OV-3 ovarian, -32% (active); in the experiment with IGROV1 ovarian, -47.8% (active). The results for the growth in the experiment on OVCAR-3 ovarian, with HS 578T breast and in the experiment on NCI/ADR-RES ovarian were -17.8% (active), 51.3% and -12.2% (active), respectively.

For the compound `O=C1Nc2cc(Cl)ccc2/C1=C/c1ccc(OCc2ccc(Br)cc2F)cc1`, the growth is 0.87% (active) in the experiment on RPMI-8226 leukemia; -79.6% (active) in the experiment on OVCAR-8 ovarian; 25.2% with OVCAR-5 ovarian; -53.8% (active) in the experiment with OVCAR-4 ovarian; -20.3% (active) with SK-OV-3 ovarian; -41.9% (active) with IGROV1 ovarian. Moreover, the figures for the growth in the experiment on OVCAR-3 ovarian, with HS 578T breast and with NCI/ADR-RES ovarian were -82.1% (active), -16.8% (active) and -71% (active), respectively.

In the case of `CCN1CCN(c2ccc(NC(=O)Nc3ccc(-c4cc(C(=O)NC)c5ncccc5n4)cc3)cc2C(F)(F)F)CC1`, the growth was -50.3% (active) with RPMI-8226 leukemia; -94.1% (active) in the experiment with OVCAR-8 ovarian; -100% (active) with OVCAR-5 ovarian; -100% (active) with OVCAR-4 ovarian; -88.7% (active) with SK-OV-3 ovarian; -98.2% (active) in the experiment on IGROV1 ovarian. The growth in the experiment with OVCAR-3 ovarian is -100% (active); in the experiment on HS 578T breast, -51.5% (active); in the experiment on NCI/ADR-RES ovarian, -65.3% (active).

As for `Cc1cccc2cc(-c3cc(-c4ccccc4)nc(=S)[nH]3)c(Cl)nc12`, the growth with RPMI-8226 leukemia was 81%; in the experiment with OVCAR-8 ovarian, 85.4%; in the experiment on OVCAR-5 ovarian, 108%; with OVCAR-4 ovarian it was 99.5%; in the experiment with SK-OV-3 ovarian, 116%; with IGROV1 ovarian, 93.1%. Further, the growth with OVCAR-3 ovarian is 107%; in the experiment with HS 578T breast, 59.4%; in the experiment with NCI/ADR-RES ovarian, 56.6%.

`CNC(=O)c1cc(-c2ccc(NC(=O)Nc3ccc(C)cc3)cc2)nc2cccnc12`: the growth in the experiment with RPMI-8226 leukemia was 88.8%; in the experiment with OVCAR-8 ovarian it was 97.8%; in the experiment on OVCAR-5 ovarian it was 105%; with OVCAR-4 ovarian it was 108%; in the experiment with SK-OV-3 ovarian, 91.1%; in the experiment with IGROV1 ovarian, 92.8%. Besides, the growth with OVCAR-3 ovarian is 105%; in the experiment on HS 578T breast, 106%; in the experiment on NCI/ADR-RES ovarian it was 94.3%.

Take `N#Cc1c(Cl)nc(SCc2ccc(F)cc2)nc1-c1ccc(F)cc1`: the growth in the experiment with RPMI-8226 leukemia is 91.4%; in the experiment with OVCAR-8 ovarian it was 89.2%; with OVCAR-5 ovarian, 95.6%; with OVCAR-4 ovarian, 95%; in the experiment with SK-OV-3 ovarian it was 103%; in the experiment on IGROV1 ovarian, 109%. In addition, the figures for the growth in the experiment on OVCAR-3 ovarian, with HS 578T breast and in the experiment on NCI/ADR-RES ovarian were 111%, 95.2% and 86.6%, respectively.
